Potency and affinity values are given separately. Activity calls are given as the source filed them. A call without a number means that no potency is given here. The rule behind the calls is not given here.
Each compound was assayed against Plasmodium falciparum protein kinase 6 (PK6, PF3D7_1337100) (UniProt Q8IDW1) (assay: PfPK6 kinase inhibitors, biochemical, TCAMS library (AID 1159586)). Conditions: recombinant PfPK6, Kinase-Glo ATP depletion luminescence.
Sequence of Plasmodium falciparum protein kinase 6 (PK6, PF3D7_1337100) (Q8IDW1 1-305): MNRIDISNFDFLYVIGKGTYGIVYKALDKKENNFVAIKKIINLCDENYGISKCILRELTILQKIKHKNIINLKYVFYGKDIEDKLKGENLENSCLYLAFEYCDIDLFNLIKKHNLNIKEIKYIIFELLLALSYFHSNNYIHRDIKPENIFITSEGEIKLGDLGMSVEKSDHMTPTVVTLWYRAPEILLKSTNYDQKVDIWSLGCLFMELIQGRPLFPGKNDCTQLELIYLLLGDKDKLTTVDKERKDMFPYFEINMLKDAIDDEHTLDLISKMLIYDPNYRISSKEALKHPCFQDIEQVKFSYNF

Row | SMILES | outcome
1 | Cc1noc(C)c1-c1cccc(CNCc2ccc(-c3ccc(-c4nc5ccccc5[nH]4)s3)cc2)c1 | inactive
2 | N=C(N)CCN(Cc1ccc(Cl)cc1)c1ccc(Cl)cc1 | inactive
3 | COc1ccc2c(NN=Cc3ccccc3F)ccnc2c1 | inactive
4 | FC(F)(F)c1ccc2nc(-c3ccc(-c4cccc(CNCc5ccccc5)c4)s3)[nH]c2c1 | inactive
5 | O=[N+]([O-])c1cc(C(c2ccc(O)c([N+](=O)[O-])c2)C(Cl)(Cl)Cl)ccc1O | inactive
6 | N#Cc1ccc2c(c1)CCN(CCC1CCC(NC(=O)/C=C/c3cnc4ccccc4c3)CC1)CC2 (stereo unspecified) | inactive
7 | Cn1c(NC(=O)C2CCC(CNC(=O)c3ccc(O)c(-c4cccc([N+](=O)[O-])c4)c3)CC2)nc2ccccc21 (stereo unspecified) | inactive
8 | Fc1cccc(CNc2ncc(-c3ccsc3)c(-c3nccs3)n2)c1 | inactive
9 | Cc1cc(N[C@@H](CC(C)C)C(=O)NCc2cccc(F)c2)nc(Nc2ccccc2)n1 | inactive
10 | CCc1sc(N2CCN(C)CC2)nc1C(=O)NCCc1ccc(Cl)c(Cl)c1 | inactive
11 | COc1cc2nc(N3CCC(CCCC4CCNCC4)CC3)nc(NCc3ccccn3)c2cc1OC | inactive
12 | O=C(NC1CCN(Cc2ccccc2O)C1)c1ccc(Cl)c(Cl)c1 (stereo unspecified) | inactive
13 | CNC(=O)/C=C/c1cc(NC(=O)Nc2cc(C)nc3c(F)cccc23)ccc1OC | inactive
14 | CCc1ccc(NC(=O)c2ccc(CN3CCCN(Cc4cccc(O)c4)CC3)cc2)cc1 | inactive
15 | CC(C)c1sc(-c2ccc(C(C)(C)C)cc2)nc1C(=O)NCCCN1CCCC1=O | inactive
16 | NC(N)=Nc1nc(-c2cccc(NC(=O)Cc3ccccc3)c2)cs1 | inactive

Source: PubChem BioAssay
